From PubChem BioAssay (NCI)
Compounds without any hit were thinned out: in the full panel of roughly 83,000, 20% have a hit.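 Growth was measured after 48 h exposure to one concentration of compound in 96-well plates. Values under 10 count as active.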 Calls of active or inactive are those of the source.

Legend:
Test in all cases: NCI-60 one-dose screen, 48 h (100 = growth as untreated, 0 = no growth, -100 = all killed)
Conditions in all cases: 10 µM unless noted
HCT-15 colon = system: HCT-15 colon
HT29 colon = system: HT29 colon
SNB-75 CNS = system: SNB-75 CNS
SNB-19 CNS = system: SNB-19 CNS
U251 CNS = system: U251 CNS
PC-3 prostate = system: PC-3 prostate
SK-MEL-5 melanoma = system: SK-MEL-5 melanoma
UACC-62 melanoma = system: UACC-62 melanoma
LOX IMVI melanoma = system: LOX IMVI melanoma
SK-MEL-28 melanoma = system: SK-MEL-28 melanoma
SK-MEL-2 melanoma = system: SK-MEL-2 melanoma
EKVX NSCLC = system: EKVX NSCLC
SN12C renal = system: SN12C renal
UO-31 renal = system: UO-31 renal
TK-10 renal = system: TK-10 renal
ACHN renal = system: ACHN renal
CAKI-1 renal = system: CAKI-1 renal
CCRF-CEM leukemia = system: CCRF-CEM leukemia
MOLT-4 leukemia = system: MOLT-4 leukemia

Measured: growth

CCN1CCN(CCNc2nccc(-c3c(-c4cccc(OC)c4)nc4occn34)n2)S1(=O)=O
inactive: HCT-15 colon 102% | HT29 colon 50.3% | SNB-75 CNS 112% | SNB-19 CNS 113% | U251 CNS 113% | PC-3 prostate 96.9% | SK-MEL-5 melanoma 60.5% | UACC-62 melanoma 27.5% | LOX IMVI melanoma 76.6% | SK-MEL-28 melanoma 47.3% | SK-MEL-2 melanoma 93.6% | EKVX NSCLC 90.9% | SN12C renal 95.6% | UO-31 renal 91.9% | TK-10 renal 128% | ACHN renal 84.9% | CAKI-1 renal 78.1% | CCRF-CEM leukemia 117% | MOLT-4 leukemia 89%

O=C(O)c1ccc(-c2nn(-c3ccc(C(F)(F)F)cc3)cc2CNc2ccc(Oc3ccccc3)cc2)cc1
inactive: HCT-15 colon 43.2% | HT29 colon 67% | SNB-75 CNS 80.6% | SNB-19 CNS 82.7% | U251 CNS 67% | PC-3 prostate 90.6% | SK-MEL-5 melanoma 78.9% | UACC-62 melanoma 77.5% | LOX IMVI melanoma 82.5% | SK-MEL-28 melanoma 89.1% | SK-MEL-2 melanoma 90% | EKVX NSCLC 66.9% | SN12C renal 78.2% | UO-31 renal 60.1% | TK-10 renal 98.3% | ACHN renal 65.9% | CAKI-1 renal 91.8% | CCRF-CEM leukemia 76.7% | MOLT-4 leukemia 67.6%

COC(=O)/C=C1\S/C(=N\NC(=O)c2cc3ccc2/C=C\c2ccc(cc2)/C=C\3)N(Cc2ccccc2)C1=O
active: LOX IMVI melanoma 6.21% | CCRF-CEM leukemia 3.83% | MOLT-4 leukemia 1.09%
inactive: HCT-15 colon 27.8% | HT29 colon 12.4% | SNB-75 CNS 51.2% | SNB-19 CNS 56.9% | U251 CNS 55% | PC-3 prostate 17.8% | SK-MEL-5 melanoma 82.3% | UACC-62 melanoma 51.9% | SK-MEL-28 melanoma 101% | SK-MEL-2 melanoma 85.6% | EKVX NSCLC 77.7% | SN12C renal 61.2% | UO-31 renal 45% | TK-10 renal 95.5% | ACHN renal 46.1% | CAKI-1 renal 65.8%

Cc1c(C(=O)NCCC(=O)NO)sc2ncnc(Nc3ccc(F)c(Cl)c3)c12
inactive: HCT-15 colon 102% | HT29 colon 104% | SNB-75 CNS 97.5% | SNB-19 CNS 98.9% | U251 CNS 102% | PC-3 prostate 104% | SK-MEL-5 melanoma 102% | UACC-62 melanoma 102% | LOX IMVI melanoma 98.8% | SK-MEL-28 melanoma 112% | SK-MEL-2 melanoma 101% | EKVX NSCLC 99.4% | SN12C renal 103% | UO-31 renal 84.8% | TK-10 renal 107% | ACHN renal 102% | CAKI-1 renal 96.6% | CCRF-CEM leukemia 105% | MOLT-4 leukemia 115%

CN(C)c1ccc(Nc2c3ccccc3nc3cc(NC(=O)CCN4CCCC4)ccc23)cc1
active: HCT-15 colon -18.4% | HT29 colon 1.99% | SNB-75 CNS -0.0133% | SNB-19 CNS -7.13% | U251 CNS -48.6% | PC-3 prostate -25.4% | SK-MEL-5 melanoma 0.523% | LOX IMVI melanoma -74.8% | SK-MEL-28 melanoma -34.7% | EKVX NSCLC 9.96% | SN12C renal -7.36% | UO-31 renal -53.1% | TK-10 renal -12.7% | ACHN renal 1.64% | CAKI-1 renal -47.6% | CCRF-CEM leukemia -15% | MOLT-4 leukemia -8.89%
inactive: UACC-62 melanoma 15.5% | SK-MEL-2 melanoma 24%

O=C1c2ccc3c4c(ccc(c24)C(=O)N1CCCNCc1ccccc1)C(=O)N(CCCNCc1ccccc1)C3=O
active: HCT-15 colon -57.7% | HT29 colon -63.5% | SNB-75 CNS -97.2% | SNB-19 CNS -75.5% | U251 CNS -87.7% | PC-3 prostate -65.4% | SK-MEL-5 melanoma -99.2% | UACC-62 melanoma -71.1% | LOX IMVI melanoma -75.6% | SK-MEL-28 melanoma -95.9% | SK-MEL-2 melanoma -82.9% | EKVX NSCLC -39.2% | SN12C renal -88% | UO-31 renal -48.6% | TK-10 renal -84.2% | ACHN renal -53.5% | CAKI-1 renal -19.6% | CCRF-CEM leukemia -30.5% | MOLT-4 leukemia -32.3%

CCOC(=O)/C(C#N)=C1/NNC(=Nc2cccnc2)S1
inactive: HCT-15 colon 101% | HT29 colon 98.3% | SNB-75 CNS 92% | SNB-19 CNS 95.9% | U251 CNS 94.1% | PC-3 prostate 88.6% | SK-MEL-5 melanoma 98.6% | UACC-62 melanoma 95.5% | LOX IMVI melanoma 95.7% | SK-MEL-28 melanoma 105% | SK-MEL-2 melanoma 107% | EKVX NSCLC 98.7% | SN12C renal 98.6% | UO-31 renal 92.1% | TK-10 renal 102% | ACHN renal 100% | CAKI-1 renal 97.1% | CCRF-CEM leukemia 106% | MOLT-4 leukemia 106%

CCCCCCNC(=O)Oc1ccc(/C(=C(\C)c2ccccc2)c2ccc(OCCN3CCCCC3)cc2)cc1
inactive: SNB-75 CNS 92.5% | SNB-19 CNS 74.6% | U251 CNS 50.1% | PC-3 prostate 47.9% | SK-MEL-5 melanoma 71.2% | LOX IMVI melanoma 53.9% | SK-MEL-28 melanoma 48.8% | SK-MEL-2 melanoma 75.3% | EKVX NSCLC 77.7% | SN12C renal 71.4% | UO-31 renal 39.4% | TK-10 renal 83.3% | ACHN renal 90.2% | CAKI-1 renal 44.8% | CCRF-CEM leukemia 60.7% | MOLT-4 leukemia 43.7%
active: HCT-15 colon 8.13% | HT29 colon -6.46% | UACC-62 melanoma 5.21%
